Experimental data: the supplement of paper PMC6555819

Legend:
Test in all cases: PBM binding z-score (relative to random genomic background probes); higher = stronger binding; sequences stand for … in GC…GCGATTGACAGCGTAGAATGAAGG
[1] = system: FXR:RXRa (NR concentration 270 nM, RXRa partner concentration 90 nM)
In short: (§1)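 For binding z-scores, the reference was random background probes on custom Agilent 4×180K protein-binding microarrays. These arrays were incubated 1 h with ligand-free nuclear receptor dimers in PBS pH 7.4, 2% milk, 0.02% Triton X-100, 1 mM DTT, 0.2 mg/mL BSA and 0.4 mg/ml salmon testes DNA. Fluorescence was scanned after antibody detection of each partner (one per run) and regression-normalized.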

[2] = system: LXRa:RXRa (NR concentration 270 nM, RXRa partner concentration 90 nM)
In short: as §1

[3] = system: LXRa homodimer (NR concentration 270 nM)
In short: as §1

[4] = system: LXRb:RXRa (NR concentration 270 nM, RXRa partner concentration 90 nM)
In short: as §1

[5] = system: LXRb homodimer (NR concentration 270 nM)
In short: as §1

[6] = system: PPARa:RXRa (NR concentration 270 nM, RXRa partner concentration 90 nM)
In short: as §1

[7] = system: PPARg:RXRa (NR concentration 180 nM, RXRa partner concentration 90 nM)
In short: as §1

[8] = system: PPARg:RXRa 270nM:90nM, anti-RXR (NR concentration 270 nM, RXRa partner concentration 90 nM)
In short: as §1

[9] = system: PPARg:RXRa 30nM:10nM, anti-RXR (NR concentration 30 nM, RXRa partner concentration 10 nM)
In short: as §1

[10] = system: PPARg:RXRa 90nM:30nM, anti-RXR (NR concentration 90 nM, RXRa partner concentration 30 nM)
In short: as §1

[11] = system: PPARg:RXRa DBDmut IVT, anti-RXR (DBD mutation: RXRa K156A/R161A, NR concentration 270 nM, RXRa partner concentration 90 nM)
In short: as §1

[12] = system: PPARg:RXRa IVT, anti-PPARg (NR concentration 270 nM, RXRa partner concentration 90 nM)
In short: as §1

[13] = system: PPARg DBDmut:RXRa IVT, anti-PPARg (DBD mutation: PPARg1 K132A/R137A, NR concentration 270 nM, RXRa partner concentration 90 nM)
In short: as §1

[14] = system: PPARg DBDmut IVT, anti-PPARg (DBD mutation: PPARg1 K132A/R137A, NR concentration 270 nM)
In short: as §1

[15] = system: PPARg homodimer (NR concentration 180 nM)
In short: as §1

[16] = system: PXR:RXRa (NR concentration 270 nM, RXRa partner concentration 90 nM)
In short: as §1

[17] = system: PXR homodimer (NR concentration 270 nM)
In short: as §1

[18] = system: RARa:RXR (NR concentration 270 nM, RXRa partner concentration 90 nM)
In short: as §1

[19] = system: RARa homodimer (NR concentration 270 nM)
In short: as §1

[20] = system: RARb:RXRa (NR concentration 270 nM, RXRa partner concentration 90 nM)
In short: as §1

Row | Sequence | PBM binding z-score [1] | PBM binding z-score [2] | PBM binding z-score [3] | PBM binding z-score [4] | PBM binding z-score [5] | PBM binding z-score [6] | PBM binding z-score [7] | PBM binding z-score [8] | PBM binding z-score [9] | PBM binding z-score [10] | PBM binding z-score [11] | PBM binding z-score [12] | PBM binding z-score [13] | PBM binding z-score [14] | PBM binding z-score [15] | PBM binding z-score [16] | PBM binding z-score [17] | PBM binding z-score [18] | PBM binding z-score [19] | PBM binding z-score [20]
1 | ACTCAAAGTTCATCTAGGTAACGTAAGATATGCT | 6.73 | 6.05 | 5.36 | 4.18 | 2.43 | 4.79 | 3.49 | 3.98 | 1.56 | 2.74 | 1.43 | 2.81 | 2.23 | 2.06 | 3.4 | 5.34 | 7.92 | 4.08 | 2.11 | 5.33
2 | ACAGACAGGTGATGACGGTAACTCAGGCTATCAT | -0.347 | -0.186 | -0.31 | -0.476 | -0.424 | -0.121 | 0.839 | -0.227 | -0.335 | -0.0238 | 0.226 | 0.0775 | -0.319 | -0.184 | -0.306 | -0.319 | -0.0472 | -0.196 | 0.273 | 0.237
3 | ATCTCTAGGTAACAAGTTCAATGAAAGAGAGGAC | 1.38 | 1.5 | 1.01 | 1.42 | 1.28 | 2.44 | 2.44 | 2.87 | 1.22 | 2.61 | 3.6 | 3.31 | 1.41 | 1.75 | 1.45 | 2.68 | 3.18 | 1.75 | 1.83 | 2.18
4 | ATCTCTAGGTAATGTTCAGTGAAAGATCGATAGA | 0.347 | 0.554 | 0.048 | 0.107 | 1.09 | 0.239 | 0.489 | 0.323 | 0.558 | 0.276 | 2.57 | 1.63 | 1.27 | 1.25 | 0.598 | 0.381 | 0.219 | 0.543 | 0.802 | 0.148
5 | CCTTACGGGCCACTGACAGGTTATAGCATTTGGA | -0.0975 | -0.00158 | 0.136 | -0.0299 | -0.59 | 0.315 | 0.415 | 0.0355 | -0.0145 | -0.254 | 0.882 | 0.315 | -0.753 | -0.329 | 0.129 | -0.136 | -0.0803 | 0.247 | 0.161 | 0.69
6 | CCTCGGAGGACAGAAGGTCATAGCTGTCCGCTTT | 2.89 | 3.44 | 1.4 | 2.23 | -0.526 | 3.17 | 0.58 | 1.68 | -0.379 | 0.915 | 0.177 | 0.772 | -1.55 | -1.54 | 2.13 | 3.22 | 0.225 | 3.55 | 0.138 | 3.5
7 | TGAATGAGGTTAGAGATCAGGGAACGTGGCGTCG | 0.893 | 0.556 | -0.223 | 0.296 | 0.27 | 2.47 | 2.82 | 4.06 | 2.73 | 4.07 | 0.771 | 2.14 | 0.576 | 0.367 | 0.476 | 0.397 | -0.359 | 1.29 | -0.00359 | 1.3
8 | AGCCAAAGTTCATCTAGGTAACGTAAGATATGCT | 6.68 | 6.25 | 5.31 | 3.78 | 1.41 | 4.86 | 5.36 | 5.53 | 2.27 | 4.72 | 0.587 | 3.45 | 1.13 | 0.579 | 3.87 | 5.16 | 6.7 | 3.87 | 2.24 | 4.94
9 | GGAACGAGGGCATTCGAGTTGATAGCTTGGCGAT | 1.76 | 1.65 | -0.471 | 0.207 | -0.992 | 1.36 | 0.667 | 0.802 | -0.342 | 0.275 | 3.44 | 2.2 | -0.209 | -0.379 | -0.157 | 3.79 | 1.99 | 0.494 | -1 | 1.87
10 | CGTCCAAGATCAGAGAGGTCAGTGAATGCCGAGT | 1.64 | 2 | 1.44 | 1.92 | 0.00137 | 2.52 | 0.376 | 0.581 | 0.00146 | 0.0792 | 0.179 | 0.0749 | -0.351 | -0.769 | 2.69 | 3.22 | 2.06 | 3.09 | 1.49 | 2.95
11 | TGTCAAAGTTCACAGGTAACGTAAGTATCCACAC | 6.59 | 5.87 | 3.37 | 4.04 | 1.49 | 6.02 | 8.64 | 7.43 | 5.54 | 7.12 | 0.161 | 4.5 | 1.61 | 1.53 | 2.45 | 4.48 | 2.4 | 3.92 | 1.08 | 5.05
12 | ACTAGCAGGCCAAGTTTGGGTCACTAAAACAAAG | 0.0701 | 0.104 | -0.274 | 0.749 | -0.496 | 1.58 | 0.26 | 0.637 | -0.145 | 0.427 | 0.86 | 1.41 | -0.183 | -0.616 | 0.00653 | 0.707 | -0.272 | 1.49 | -0.238 | 1.79
13 | TCTATTTGTTGATTAGGGCAACCGAAACAGCGGA | 0.7 | 0.785 | 0.435 | 0.575 | 1.08 | 0.93 | 0.259 | 2.04 | 3.98 | 2.81 | 1.93 | 1.79 | 1.53 | 1.99 | 1.59 | 0.675 | 0.358 | 0.837 | 1.13 | 1.09
14 | CTACCAAGGTGAACACGGTCGTTGATTACTATTC | 0.926 | 0.679 | 0.219 | 1.01 | -0.319 | 1.35 | 0.647 | 0.659 | -0.147 | 0.147 | 2.72 | 2.43 | 0.613 | -0.0431 | 0.251 | 0.292 | 0.00892 | 0.57 | 0.749 | 1.88
15 | CGAGACAGGTGAAAGGTAACTCAGTCTGGTACGC | 0.533 | 0.602 | -0.513 | 0.732 | -0.851 | 3.47 | 5.43 | 6.27 | 4.23 | 6.7 | 1.78 | 2.95 | 0.301 | -1.14 | 1.05 | 0.75 | -0.102 | 1.92 | -0.282 | 1.19
